The record followed here is PubChem BioAssay (NCI).

Compounds without any hit were thinned out: in the full panel of roughly 83,000, 20% have a hit.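 Single-concentration screen, 48 h exposure, 96-well plates. Endpoint: percent growth. Below 10 = active.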 Values without a mark were called inactive. Active and inactive are the calls of the source.

Common to all, as to experiment: NCI-60 one-dose screen, 48 h (100 = growth as untreated, 0 = no growth, -100 = all killed)
What all share (settings): 10 µM unless noted

Test [1] concerns T-47D breast.
Test [2] concerns BT-549 breast.
The subject of test [3] is SW-620 colon.
In test [4] the test system is MCF7 breast.
Test [5] has as its system HCT-116 colon.
Test [6] concerns HCC-2998 colon.
For test [7], the system named is KM12 colon.
In test [8] the test system is MDA-MB-435 melanoma.

For the compound `C=C1CCC2C3(C)COC(c4ccc(N(C)C)cc4)OC3CCC2(C)C1C/C=C1/C(=O)OCC1O` (stereo not drawn), the growth in test [1] is 52.1%; in test [2] it was 46.4%; in test [3], 26%; in test [4] it was 29.5%; in test [5], 21.6%; in test [6] it was 112%. Besides, in test [7], the growth was 54.6%.
Take `O=C1c2ccccc2-c2ccccc2C1(Cl)Cl`: the growth is -42.7% (active) in test [1]; -84% (active) in test [2]; -65.8% (active) in test [3]; -88.7% (active) in test [4]; -70.6% (active) in test [5]; 89.6% in test [6]. Further, the growth in test [7] was -90.6% (active).
Regarding `CCCN=C1NC(=O)/C(=C/c2nc(-c3ccc(OC)cc3)n3ccccc23)S1`, the growth in test [1] is 87.3%; in test [2], 90.5%; in test [3], 72.9%; in test [4], 77.5%; in test [5], 26.3%; in test [6] it was 97%. Besides, the growth in test [7] is 48.8%.
Regarding `CC(C)(C)c1[nH]nc2c1C(c1cc3ccccc3[nH]c1=O)Nc1cc(C(=O)Nc3ccc(Cl)cc3)ccc1N2` (stereo not drawn), the growth in test [1] is 40%; in test [2] it was 63.9%; in test [3], 66.3%; in test [4] it was 27.8%; in test [5], 45.6%; in test [6], 86.3%. For the same compound, in test [7], the growth is 50.2%.
Take `CC12CCC3C4(C)COC(c5ccco5)OC4CCC3(C)C1CC(C1=CCOC1=O)O2` (stereo not drawn): the growth was 101% in test [1]; 103% in test [8]; 107% in test [3]; 98.9% in test [4]; 104% in test [5]; 105% in test [6]. For the same compound, the growth in test [7] is 103%.
For the compound `CCCCCCCCCCCCNC(=O)[C@H]1CSC(c2cc3ccccc3s2)N1` (stereo partly drawn), the growth in test [1] was 52.5%; in test [2] it was -60.1% (active); in test [3] it was 3.61% (active); in test [4] it was 42.4%; in test [5] it was -80% (active); in test [6], 61.4%. In addition, the growth in test [7] was -50.7% (active).
For the compound `COc1ccc(NC(=O)c2cc(OC)c(OC)c(OC)c2)cc1O`, the growth was 42.5% in test [1]; 45.5% in test [2]; 28.1% in test [3]; 24% in test [4]; 33.4% in test [5]; 22.9% in test [7].
Consider `Cc1ccc(S(=O)(=O)/C(=C\c2ccc(Cl)cc2)C(=O)c2ccccc2)cc1`, for which the growth in test [1] was 95.3%; in test [2], 102%; in test [3], 106%; in test [4], 82.3%; in test [5], 106%; in test [6] it was 107%. Besides, in test [7], the growth is 111%.
As to `CC(=O)Nc1nc(N)nc(NC(C)=O)c1N=O`, the growth in test [1] is 110%; in test [2], 104%; in test [3] it was 101%; in test [4] it was 108%; in test [5] it was 98.6%; in test [6], 84%. Further, the growth in test [7] was 111%.
With `CCN(CC)CCC(CNc1c2ccc(Cl)cc2nc2ccc(OC)cc12)c1ccccc1` (stereo not drawn), the growth was -58.8% (active) in test [1]; -80.4% (active) in test [8]; -49.7% (active) in test [3]; -38.6% (active) in test [4]; -36% (active) in test [5]; -72% (active) in test [6]. The growth in test [7] is -24.1% (active).
Consider `CCCCCCCCCCCC(=O)NCCC[N+](C)(C)CC(=O)[O-]`, for which the growth in test [1] was 92%; in test [2], 85.5%; in test [3], 109%; in test [4], 99.8%; in test [5] it was 89.9%; in test [6], 96%. Also, in test [7], the growth was 86.6%.
`COc1cc(C(=O)/C=C/c2ccc3nc(-c4cc(F)cc(F)c4)sc3c2)cc(OC)c1OC`: the growth was 102% in test [1]; 95.3% in test [2]; 104% in test [3]; 97.5% in test [4]; 87% in test [5]; 93.1% in test [6]. Also, the growth in test [7] was 108%.
`CCCCCc1cc[n+](CC(=O)c2ccc([N+](=O)[O-])cc2)cc1`: the growth in test [1] was 56.7%; in test [2], 77%; in test [3], 49%; in test [4], 43%; in test [5], 21.2%; in test [6], 58.1%. Also, in test [7], the growth is 50%.
On to `COc1cc2c(cc1OCCCN1CCN(CCCn3c4ccccc4c4ccccc43)CC1)N=C[C@@H]1CCCN1C2=O`, for which the growth in test [1] was -31.1% (active); in test [2], -84.1% (active); in test [3], -83.2% (active); in test [4], -72% (active); in test [5], -27.8% (active); in test [6], -86.3% (active). Moreover, the growth in test [7] was -64.7% (active).
`Cc1cc(C(C)(C)C)ccc1S`: the growth was 91.6% in test [1]; 105% in test [2]; 98.4% in test [3]; 86.4% in test [4]; 103% in test [5]; 112% in test [6]. For the same compound, in test [7], the growth was 112%.
Consider `O=C1NN(C(=O)c2ccc(Cl)cc2)C(c2ccccc2)=N/C1=C\c1cn(-c2ccccc2)nc1-c1ccccc1`, for which the growth in test [1] is 90.4%; in test [2], 101%; in test [3] it was 101%; in test [4], 91.3%; in test [5] it was 82.4%; in test [6], 101%. Moreover, the growth in test [7] is 98.6%.
As for `O=C1/C(=C/c2ccc(Cl)cc2)CN(Cc2cn(CCNc3ccnc4cc(Cl)ccc34)nn2)C/C1=C\c1ccc(Cl)cc1`, the growth in test [1] is -32.6% (active); in test [2], -96.4% (active); in test [3], -92.5% (active); in test [4], -100% (active); in test [5] it was -85.5% (active); in test [6], -95.1% (active). In addition, the growth in test [7] is -93.9% (active).
